# Test results taken from PubChem BioAssay AID1508600 (Functional Genomics Laboratory (NCATS/FGL), 2020).
# About 3,700 (7%) of roughly 53,000 sequences were called active.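 Rule for the calls: active = gene knockdowns whose robust z-score for IL-1 alpha signal is at least 2 or at most -2, so actives lie on both sides; inactive = the rest.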 The entries come from a sample that favours actives as a whole.
# Assay: Components of the Cytosolic LPS Sensing Pathway: Gene Identification via Genome-wide siRNA Screen;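 note: robust z of the log signal after scaling to non-targeting control siRNA wells of the plate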
# Conditions: RAW264.7 macrophages, IL-1a HTRF, actives lie on both sides, screened at 100 nM (by protocol), cells primed 5 h with Pam3CSK4 first
# In short: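 Three distinct siRNAs per gene were tested singly at 100 nM in RAW264.7 macrophages. Following Pam3CSK4 priming and 24 hour LipidA transfection, IL-1a secretion was read by HTRF.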
row,Sequence,z-score
1,GCUAGUUUCCGUCGCUUUGTT against Cpeb4,0.555 (inactive)
2,UCAGGUCGCUGCUAAACUCTT against Ccdc57,-1.26 (inactive)
3,GCUCAAUGUGACAGUGGUGTT against Elane,0.38 (inactive)
4,GGACCCAUGAGGUUAACUUTT against Tbc1d22a,0.922 (inactive)
5,GGACCAUGCUCCCUACUUATT against Prss37,0.386 (inactive)
6,GGAAGUGCUGCACAUACUATT against Bnc2,-0.525 (inactive)
7,CCUGCAAUCAAAACAUCAATT against Vmn1r10,1.13 (inactive)
8,CCCAGCAGGCCAUAUUAGUTT against Cks1b,0.377 (inactive)
9,GGAAAGUUGGACCUUCUGATT against Adamts6,2.35 (active)
10,CCUAUAGCAAUGGCAGCAGTT against Pkn1,-1.66 (inactive)
11,CAGCGAUCCAAGUACCUGGTT against Mbp,0.568 (inactive)
12,GGAGAAGAUGAUUAAGACCTT against Anp32b,0.51 (inactive)
13,CCUCCUAAGGAUGAAGAUUTT against Calml4,0.654 (inactive)
14,CCAUAUCCCUGUGGAAAAGTT against Manf,-0.322 (inactive)
15,GGAUCAUGGGCGAAUGAUGTT against Rae1,-1.41 (inactive)
16,GGUAGAGAGACUGUAAUUATT against Ppp2r1b,-0.598 (inactive)
17,GGUCUUUUGUAAAAACCCUTT against Sytl2,0.099 (inactive)
18,CCUCUCAGUGGUUGAAAUGTT against Wdr5,-2.46 (active)
19,GGAGAUUUCUGAAACUAGATT against Tiaf2,-2.09 (active)
20,GGCCUUAAAAUACCUUUGATT against Srpx,1.12 (inactive)
21,GGGCCUCAUCUUUGUGGUATT against Arf5,0.359 (inactive)
22,GGACCAAGGAAUAUUUCCCTT against Serpinb9b,-0.564 (inactive)

row,Sequence,z-score
1,GCCCAACCUGUCCAUACUUTT against Guca2b,-0.193 (inactive)
2,GGAGUGAAGGGUCAUCCAGTT against Col9a2,5.07 (active)
3,GGAAUGUGCCUAAGUUUGGTT against Ufc1,1.08 (inactive)
4,GGUCUGCUUUGUCUUGGUGTT against Olfr829,0.126 (inactive)
5,GGGUGAUUGAUCACUACUUTT against Olfr279,0.784 (inactive)
6,CCCUGUCUUUCCUAGGCCATT against Mcat,-3.3 (active)
7,CCUGUUACCCUAUAUUUUGTT against Vmn1r82,-1.02 (inactive)
8,GCAGUCCUCGUCCUCAAAGTT against Btbd10,2.16 (active)
9,GGUAGGAAUUUGGAAAACUTT against H2-T24,1.5 (inactive)
10,GGUAGUAGGAGUUUCCUACTT against 4933414I15Rik,1.44 (inactive)
11,GCCUUGGACUGCUUUGGAUTT against Dync1li1,-0.379 (inactive)
12,GAUAAUGGUCACUAAAUCUTT against Vmn1r4,-1.65 (inactive)
13,GUGUGCUAUGAGCAAUGCCTT against Sprr2a1,-1.34 (inactive)
14,GGAGCAAAAUUCACAGUCUTT against Bcl7a,-0.25 (inactive)
15,GCAACACACCAUAUCAGGATT against Tas2r135,-0.322 (inactive)
16,GCUGAAAACACACCUAGCATT against Gin1,1.19 (inactive)
17,UGCGAGCUCACUGAUGUACTT against Adam34l,-1.69 (inactive)
18,GGAUUUGUAAAUUACCUGGTT against Clec4d,0.544 (inactive)
19,GCCAUUCUUUGAAAAGAGGTT against Ak8,-1.77 (inactive)
20,GCUGCUAGCAAAAAGAACUTT against Yaf2,2.24 (active)
21,GCAGAGGCUCGUCCAUAUATT against Dnpep,-0.205 (inactive)
22,GGGAAAGUUUUGUUCUGUATT against Ezr,0.31 (inactive)

row,Sequence,z-score
1,GGGAUGUUCUUCAAUCCUGTT against Hecw2,0.0154 (inactive)
2,CCAGGUGUAACAAAAAAGATT against Dtl,1.09 (inactive)
3,GGGUGUUGUGUCCUCUCAATT against Gckr,0.0744 (inactive)
4,GCUGUAAUUCCUAAGUUAUTT against Ubxn6,0.268 (inactive)
5,GCAAGUAACUACCAGAGUATT against Cfap20,-0.488 (inactive)
6,GCACUGAAGCCUAGCUGUUTT against BC051142,1.41 (inactive)
7,GGUUUGUGGUGGUAUUUAATT against Man2a2,2.47 (active)
8,GGAUUCGUAAACUUCAGAUTT against Igf2bp3,3.41 (active)
9,GGAAAGACCUCUUGAUAGGTT against Tbkbp1,0.113 (inactive)
10,GGAGUCUGCUGGUUUAGUGTT against Fmc1,0.0551 (inactive)
11,GGCAGAAAAGAUAGCAUCUTT against Cops4,0.413 (inactive)
12,GGGCAACCUGGUUACACAUTT against Zfp637,1.25 (inactive)
13,GGUAAGUGGAGGUAUUCUUTT against Egln1,2.28 (active)
14,GGUUUUUGUGGCUGAUCUUTT against Zfp711,-0.545 (inactive)
15,GCUGUAUGGGAAGGGUUACTT against Tsen2,0.829 (inactive)
16,GGAUAUAACUGCUAUGGUUTT against Rhebl1,-0.241 (inactive)
17,CCUAAGAGAUAAGAGCACCTT against Ppa2,0.381 (inactive)
18,GGAUGAGAGGUAAAGUAACTT against Nptxr,0.802 (inactive)
19,CCAAUAAAAUUGGUGUUCCTT against H13,0.18 (inactive)
20,AGUCUCCAAAUGCAUUUAATT against Serpinb9g,-2.5 (active)
21,GCACAUUUAUCCCGGUGUATT against Pnpla2,-2.01 (active)
22,CCUAUAAUGGAGAUGAUACTT against Spty2d1,-0.46 (inactive)

row,Sequence,z-score
1,GGAAUUAUGAACAAAUUGCTT against H2-M9,0.702 (inactive)
2,CGGUGAAAGACUUCAGUAUTT against Ppfibp1,0.578 (inactive)
3,GGCUGCUUAGCUUUAAUGGTT against Ccdc177,-0.674 (inactive)
4,GGAUGAAAUUGGAAAGGGCTT against Camkk2,-0.0472 (inactive)
5,GGAGGUGGUACAAUACACCTT against Gsg1,2.86 (active)
6,GGCUAACCAGAGGAAAAACTT against Rph3a,-2.19 (active)
7,GGUCUUUCAAGUUGCAUACTT against Lama1,0.491 (inactive)
8,CCUAAACCCAUUCCAGUCUTT against Dpm3,0.104 (inactive)
9,GCAGUAUAAGAAUUUCAUGTT against Thada,-0.325 (inactive)
10,GGAGAAGAAAAAGAAGGACTT against Pak1,-0.932 (inactive)
11,GGCAAUUGUCUCAUUCUGATT against Olfr631,0.806 (inactive)
12,GGAUUUAAUGGUAAAUCACTT against Relch,0.034 (inactive)
13,GGAGCUAUACUGCUUUUCCTT against Mtmr7,1.61 (inactive)
14,GGAGGAACAAUCAUCUAUATT against Ripk2,1.1 (inactive)
15,GGAUGUACUUUGUUAAGGCTT against Tert,2.78 (active)
16,GCGGCAUUCGUCCAAAUUGTT against Trpt1,0.938 (inactive)
17,GGCUCAAUUUGGAAAGGACTT against Anxa8,-0.586 (inactive)
18,GCACUUUGUGCUAUAUAAGTT against Mapk14,0.616 (inactive)
19,GGUCAACAUUUGCUGUAAGTT against Inhba,-0.599 (inactive)
20,GGUCUUGGAUGCAAACGAUTT against Pcdhga2,0.518 (inactive)
21,GCUGGUCUAUGUGGAAAGGTT against Brap,2.32 (active)
22,GGAAUCAGAUACAAAGGAGTT against Sil1,0.265 (inactive)

row,Sequence,z-score
1,GGACAAUCCGAACAUCAAATT against Sval1,-0.403 (inactive)
2,GGAGAUUGACAUUAGCAACTT against Rps6ka2,3.02 (active)
3,GCCCUGUACCUUUUAGCUUTT against Olfr704,-0.306 (inactive)
4,GCUGUUGGUUUCUACUCACTT against Adam21,-0.0536 (inactive)
5,GGAUCUCGAGUCUCAUCUCTT against Ccdc166,0.851 (inactive)
6,GGCCUUCUAUUUUGUCAAUTT against Limd1,0.403 (inactive)
7,GCAUUAUGGAAAGUUGGAGTT against Gabra4,0.915 (inactive)
8,GGUGCUAUGUGCGUUUGAUTT against 9830107B12Rik,1.97 (inactive)
9,GGUCAAUUUGGUUUGUGAATT against Cenpa,-0.374 (inactive)
10,GCAUACAACUGUUCAUAGATT against Nsrp1,-0.476 (inactive)
11,GGUGGACAUUCCUAAGAUUTT against Ago1,-0.97 (inactive)
12,GGCCCAAGAGAACAUCAAATT against Speer2,-2.16 (active)
13,CCAUGUCAACGACCAUCAUTT against Glis2,0.189 (inactive)
14,GGAUGCUAAUUCAAGUCUUTT against Slc1a7,0.292 (inactive)
15,GGAAUGACAAGAUUAUUGUTT against Ercc3,0.157 (inactive)
16,GGCUCUCUUUAGAACAGACTT against Rad17,0.479 (inactive)
17,CCCAUGAACCUUAUUUGAATT against Ino80c,-0.268 (inactive)
18,GGCUAAAGACCAGUAUUUGTT against Cdh7,2.47 (active)
19,GCUGAGAGACUUGUGAAAUTT against Ndufb11,1.06 (inactive)
20,CCGACAUUUUCGUCACCAGTT against Gabra1,-1 (inactive)
